Inconclusive results are not listed. Calls of active or inactive are those of the source. The call rests on the fitted dose curve; in most records, active means well fitted inhibition curve with a large enough effect; inconclusive means small, poorly fitted or top-dose-only effect; inactive means flat fitted curve, though single readings scatter. *1 amine or outer side, *2 acyl side, *3 side chain or, on linkers, in order; H or OH if unused. Where a SMILES comes first, the peptide text is derived from it. Bridges are numbered along the chain shown (N, C = ends). [ ]: non-standard residue; d: D form. The star is where a group is joined. pTerphenylCO(4''-OnC5H11) = CCCCCOc1ccc(-c2ccc(-c3ccc(C(=O)*)cc3)cc2)cc1; Orn(4R-OH,5R-OH) = O=C([C@H](C[C@@H](O)[C@@H](O)N[*:3])N[*:1])[*:2]; hTyr(3S-OH,4S-OH) = N[C@H](C(=O)O)[C@H](O)[C@@H](O)c1ccc(O)cc1; Pro(3S-OH,4S-Me) = C[C@H]1CN[C@H](C(=O)O)[C@H]1O; Hyp = O=C(O)[C@@H]1C[C@@H](O)CN1
assay: P-glycoprotein substrates identified in KB-8-5-11 adenocarcinoma cell line, qHTS therapeutic library screen (AID 1346987); conditions: KB-8-5-11 (P-gp overexpressing) viability, CellTiter-Glo, 72 h; series mostly up to 44.5 µM; activity change, negative = cytotoxicity: at the top concentration; further: nearly all actives have a fitted effect of over 65% in size
How it was run: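 Human cervical adenocarcinoma KB-8-5-11 cells, selected in colchicine to over-express P-gp and assayed without it, were exposed for 72 h to titrated compounds. An ATP-based luminescent viability signal gave AC50.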
On the % scale 0 is the no-effect control and ±100 the full control effect; potency means the concentration at half of the fitted maximal effect.

Compound	Potency	activity change, negative = cytotoxicity	outcome
C=CC(=O)N1CCC(Oc2cc3c(Nc4ccc(Cl)c(Cl)c4F)ncnc3cc2OC)CC1	11.6 µM (active)	–	–
O=C(c1ccccc1)c1c(O)cc(O)cc1O[C@@H]1O[C@H](CO)[C@@H](O)[C@H](O)[C@H]1O	–	-6.93% (inactive)	–
COC1=C(C(=O)O)N2C(=O)[C@@H](NC(=O)[C@H](N)C3=CCC=CC3)[C@H]2SC1	–	1.24% (inactive)	–
O=C(O)c1cccc(-c2ccc(-c3cn(C(=O)N4CCCCC4Cc4ccccc4)nn3)cc2)c1 (stereo not given)	–	-22.9% (inactive)	–
CCCNCCc1ccc(NS(=O)(=O)c2ccc(OC(F)(F)F)cc2)cc1	–	-6.03% (inactive)	–
Nc1nc2c(nc(Br)n2[C@@H]2O[C@@H]3COP(=O)(O)O[C@H]3[C@H]2O)c(=O)[nH]1	–	1.42% (inactive)	–
O=C(NCCCNc1nc(Nc2cccc(CN3CCOCC3)c2)ncc1C1CC1)C1CCC1	10.3 µM (active)	–	–
C=C(C)C(=O)O[C@H]1[C@H]2C(=C)C(=O)O[C@@H]2/C=C(\CO)CC/C=C(/C=O)[C@@H]1O	–	9.69% (inactive)	–
C=C1C(=O)O[C@@H]2/C=C(/C)[C@@H](OC(C)=O)C/C=C(\C)C[C@@H](OC(=O)/C(=C/CO)CO)[C@@H]12	–	–	inactive [at 17.3 µM]
OC(CN1CCCCC1)c1cc(-c2ccccc2)on1 (stereo not given)	–	-8.56% (inactive)	–
S=C(c1ccc(-c2ccc(Cl)c(Cl)c2)o1)N1CCCCC1	–	-10.6% (inactive)	–
CCCCCOc1ccc(-c2ccc(-c3ccc(C(=O)N[C@H]4C[C@@H](O)[C@@H](O)NC(=O)[C@@H]5[C@@H](O)[C@@H](C)CN5C(=O)[C@H]([C@@H](C)O)NC(=O)[C@H]([C@H](O)[C@@H](O)c5ccc(O)cc5)NC(=O)[C@@H]5C[C@@H](O)CN5C(=O)[C@H]([C@@H](C)O)NC4=O)cc3)cc2)cc1 ({pTerphenylCO(4''-OnC5H11)}-[Orn(4R-OH,5R-OH)]T[Hyp][hTyr(3S-OH,4S-OH)]T[Pro(3S-OH,4S-Me)]; lactam 1-C)	–	–	inactive [at 17.3 µM]
CC[C@@H](C)[C@@H]1OC2(C=C[C@H]1C)C[C@@H]1C[C@H](C/C=C(\C)[C@H](O[C@H]3C[C@H](OC)[C@H](O[C@H]4C[C@H](OC)[C@H](NC(C)=O)[C@H](C)O4)[C@H](C)O3)[C@H](C)/C=C/C=C3\CO[C@H]4[C@H](O)C(C)=C[C@@H](C(=O)O1)[C@@]34O)O2 (stereo not given in full)	10.1 µM (active)	–	–
CCC/C=C/c1cc2c(C=O)c(O)c(CC=C(C)C)cc2o1	–	-14% (inactive)	–
C=C1CC[C@@H]2[C@](C)(CO)[C@H](O)CC[C@@]2(C)[C@@H]1C/C=C1/C(=O)OCC1OC(=O)/C(=C/CO)C(O)C[C@@H]1C(=C)CC[C@@H]2[C@](C)(CO)[C@H](O)CC[C@]21C (stereo not given in full)	–	9.82% [at 17.3 µM] (inactive)	–
COc1cc(N2CCC(O)CC2)ccc1Nc1nc(Nc2ccccc2S(=O)(=O)C(C)C)c2[nH]cnc2n1	–	-5.23% (inactive)	–
Cc1cc(C)c(-n2cc(C)c3c(Cl)nc(C)nc32)c(C)c1	–	-16% (inactive)	–
CC(C)C[C@@H]1NC(=O)[C@@H]2C[C@@]34C[C@@H]5[C@@]6(C)CCCC(C)(C)C6CC[C@@]5(C)N(c5ccccc53)[C@H]4N2C1=O (stereo not given in full)	–	-25.2% [at 17.3 µM] (inactive)	–
CCOc1nc(NC(=O)Cc2cc(OC)ccc2OC)cc(N)c1C#N	–	-16.3% (inactive)	–
C=CCC1=C[C@]2(OC)[C@H](C)[C@@H](c3ccc4c(c3)OCO4)O[C@]2(OC)CC1=O	–	-18.8% (inactive)	–

Compound	Potency	activity change, negative = cytotoxicity	outcome
C=C1C(=O)O[C@@H]2[C@H]3C(C)=CC(=O)C3=C(C)[C@@H](OC(=O)/C(C)=C\C)[C@H](O)[C@@H]12	–	-27.3% (inactive)	–
COc1ccc2nc3n[nH]c(C)c3c(NCCOCCO)c2c1	–	2.13% (inactive)	–
Cc1cc(N2CCN(C(=O)Oc3ccc(-c4ccccc4)cn3)CC2)c2ccccc2n1	14.6 µM (active)	–	–
CC1OC(=O)C[C@@H]2C(C(=O)O)=CO[C@@H](O[C@H]3O[C@H](CO)[C@@H](O)[C@H](O)[C@H]3O)[C@H]12 (stereo not given in full)	–	9.45% (inactive)	–
CN(c1ccc(NC(=O)Nc2ccccc2)cc1)S(=O)(=O)c1cnn(-c2ccc(F)cc2)c1	11.6 µM (active)	–	–
Cc1cc(OCCCS(C)(=O)=O)cc(C)c1-c1cccc(COc2ccc3c(c2)OCC3CC(=O)O)c1 (stereo not given)	–	-14.9% (inactive)	–
CCN(CC)CCOC(=O)c1ccc(N)cc1Cl	–	-1.18% (inactive)	–
CO[C@H]1C[C@H](O[C@H]2[C@H](C)O[C@@H](O[C@@H]3/C(C)=C/C[C@@H]4C[C@@H](C[C@]5(C=C[C@H](C)[C@@H](C6CCCCC6)O5)O4)OC(=O)[C@@H]4C=C(C)[C@@H](O)[C@H]5OC/C(=C\C=C\[C@@H]3C)[C@]54O)C[C@@H]2OC)O[C@@H](C)[C@@H]1O	20.6 µM (active)	–	–
Fc1ccc(-c2nc(-c3ccccc3F)[nH]c2-c2ccncc2)cc1	–	-3.18% (inactive)	–
Cc1cc(-c2cnc(N)c3c(-c4ccc5scnc5c4)csc23)n(C)n1	8.2 µM (active)	–	–
Cc1cc2occ(CN(C)CCN(C)Cc3cn(-c4cccc(C(F)(F)F)c4)c4ccccc34)c(=O)c2cc1C	18.4 µM (active)	–	–
CCCCCCCCn1cc(CN(CC)CC)c2cc(-c3cnc(N)nc3)ccc21	18.4 µM (active)	–	–
Cc1[nH]c2ccccc2c1CCNC(=O)c1cccs1	–	-27% (inactive)	–
O=C1C(Cc2ccc(O)cc2)N2C(=O)CCN(C(=O)NCc3ccccc3)C2CN1Cc1cccc2ccccc12 (stereo not given)	–	3.1% (inactive)	–
Nc1nc2c(cnn2CCCc2ccc(O)cc2)c2nc(-c3ccco3)nn12	–	–	inactive
CN1CCN(c2ccc(OC(F)(F)F)c(Nc3ncc4c(n3)-c3c(c(C(N)=O)nn3CCO)CC4)c2)CC1	0.517 µM (active)	–	–
CCCC(CCC)C(N)=O	–	0.374% (inactive)	–
CC(=O)[C@H]1CC[C@H]2[C@@H]3CC=C4C[C@@H](OS(=O)(=O)O)CC[C@]4(C)[C@H]3CC[C@]12C	–	-0.384% (inactive)	–
Cc1cccc(N2CCN(C(=O)c3cc(S(=O)(=O)N(C)C)ccc3N3CCCC3)CC2)c1C	–	1.87% (inactive)	–
CCN(CC)c1ccc(C(=C2C=CC(=[N+](CC)CC)C=C2)c2ccccc2)cc1	4.61 µM (active)	–	–

— PubChem BioAssay (NCATS)
